# Test results from PubChem BioAssay AID2501 (Southern Research Specialized Biocontainment Screening …, 2010).
# Screen size: about 2,200 compounds; about 1,200 (55%) were called active. Cut-off not given; nearly all actives show IC50 up to about 92 µM. So high a share suggests a set chosen from earlier hits. The list shows a part of the results.
# Experiment: counter assay for TAg ATPase ADP read-out – biochemical, ADP-Hunter, fluorescence, counter-screen (AID 2501);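 further: purified T antigen ATPase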
# Conditions: series mostly up to 100 µM
row,SMILES,IC50
1,COc1cc(OC)c(C2CC(=O)N3CN(c4ccc(C)cc4)CSC3=C2C#N)cc1OC (configuration not stated),68 µM (active)
2,Cc1cccc(N=Nc2c(C)[nH]n(-c3ccccc3)c2=O)c1,inactive
3,Cc1ccc(/C=N/n2c(-c3ccco3)n[nH]c2=S)cc1,16.5 µM (active)
4,O=C(NNC(=O)c1ccccc1-n1cccc1)c1ccc(Cl)cc1Cl,inactive
5,CCOC(=O)CNc1c(-c2ccc(O)cc2)nc2ccc(Cl)cn12,2.95 µM (active)
6,O=C(c1ccc(-c2ccccc2Cl)s1)N1CCOCC1,inactive
7,CN(CCc1cn[nH]c1)Cc1nc(Cc2ccccc2F)no1,inactive
8,COc1cccc(-n2cnnn2)c1,inactive
9,O=C1CCCC/C1=C\Nc1ccc(O)cc1,4.32 µM (active)
10,CCOc1cccc(=O)c2c(C)n(Cc3ccco3)c(C)c12,inactive
11,CCOc1cc(NC2CS(=O)(=O)CC2O)c(OCC)cc1NC(=O)c1ccccc1 (configuration not stated),4.18 µM (active)
12,O=S(=O)(Nc1ccc2c(c1)nc1n2CCOC1)c1ccccc1,inactive
13,Cc1ccc(-n2ncc3c(N4CCN(c5ccc(F)cc5)CC4)ncnc32)c(C)c1,inactive
14,O=S(=O)(Nc1cccc(-c2cn3ccsc3n2)c1)c1ccc(F)cc1,inactive
15,Cn1c(=O)c2c([nH]c(=S)n2Cc2ccc(Cl)cc2)n(C)c1=O,16 µM (active)
16,C[C@@H](NC(=O)/C(C#N)=C/c1ccc(O)c(O)c1)c1ccccc1,4.73 µM (active)
17,C/C=C/C=C/C(=O)Nc1cccc(C2=NOC3(C2)C[C@H](C(N)=O)N(C(=O)CC(c2ccccc2)c2ccccc2)C3)c1 (some centres not stated),inactive
18,CNc1nn(-c2cccc(Cl)c2)nc1N,9.76 µM (active)
19,O=C1c2ccccc2C(Nc2ccccc2F)N1c1cccnc1 (configuration not stated),inactive
20,O=C(O)C(c1ccccc1)N1C(=O)/C(=C\c2ccc(O)c(O)c2)SC1=S (configuration not stated),8.33 µM (active)
21,CCOc1cc(/C=C2/N=C(C)C(C(=O)OC)=C2O)ccc1O,3.91 µM (active)
22,CN(C)c1ccc(NC(=O)CSc2nc3c(c(=O)[nH]2)CCCC3)cc1,2.47 µM (active)
23,C=CCOc1c(CNc2ccc3[nH]c(=O)[nH]c3c2)cccc1OC,3.28 µM (active)
24,C=CCn1c(SCC(=O)c2ccc(O)c(O)c2)nnc1-c1ccccc1OC,10.2 µM (active)
25,Cc1[nH]n(-c2ccccc2)c(=S)c1C=Nc1ccc([N+](=O)[O-])cc1,48 µM (active)
26,CN(C)CCN(C(=O)c1ccccc1Cl)c1nc2c(Cl)cccc2s1,inactive
27,COc1ccc(S(=O)(=O)Nc2ccc(O)c3ccccc23)cc1,inactive
